From PubChem
Sampled rows, rich in hits. Any-hit rate of the full collection: about 19%.
IL1B secr inh – blocks inflammasome-driven IL-1 beta release. activity change, % at 57.5 µM. actives 4.7% (n = 360,000). THP-1 LPS/ATP IL-1B secretion, AlphaLISA, 16 h; hits give low values. AID 743279; in the data active = activity change below about -50%; inconclusive = mostly about -30% to -49%
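Secreted IL-1B measured by AlphaLISA bead assay after 16 h compound exposure of THP-1 cells; compounds (final up to 57.5 uM) added 1 h before LPS (250 ng/mL) and ATP (1.25 mM) stimulation; lower signal means less secretion.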
DT40 TDP1 CPT – growth inhibition of DT40 Tdp1-/-;hTDP1 cells with camptothecin (screen for TDP1 inhibitors); chicken DT40 Tdp1-/-;hTDP1 cells + 20 nM CPT, ATP luminescence, 48 h; Potency, µM (highest dose often 46.2 µM), for inactives: at the top dose activity change, negative = growth inhibition, actives largely listed as inhibitors; actives 12% (n = 420,000); AID 686979; note: potency is the fitted concentration of half-maximal effect; nearly all actives have a fitted effect of over 55% in size
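Chicken DT40 Tdp1-/- cells complemented with human TDP1, 400 cells/well, exposed to compounds plus 20 nM camptothecin for at least 48 h at 37 C; viability read as ATP content by CellTiter-Glo luminescence.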
ELG1 DNA repair – ELG1-dependent DNA repair inhibition. AID 504467. actives 2.3% (n = 330,000). HEK293T ELG1-luciferase reporter, luminescence, 16 h; DNA damage induced by 5-fluorouridine. Potency, µM (series often up to 46.1 µM), for inactives: at the top dose activity change, negative = inhibition, actives largely listed as inhibitors; note: potency is the fitted concentration of half-maximal effect; nearly all actives have a fitted effect of over 55% in size
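Cells (2,000 per well) received 5-fluorouridine plus test compound or DMSO and were incubated 16 hr at 37 °C, 5% CO2. Luciferase activity was read by luminescence 30 min after ONE-Glo addition; signal suppression marked inhibition of damage-induced ELG1 function.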
HT1080 IDH1KD tx – HT-1080 IDH1 knockdown cell toxicity (counter line); AID 686971; HT-1080 IDH1 knockdown viability, ATP luminescence, 48 h; Potency, µM (highest dose often 46.1 µM), without a hit: top-dose activity, negative = toxicity, actives largely listed as cytotoxic; actives 2% (n = 360,000);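 note: potency is the fitted concentration of half-maximal effect; 0% = DMSO wells and -100% = cell-free medium wells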
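Cytotoxicity counter-line: IDH1KD HT-1080, 48 h, CellTiter-Glo. Curves classed by r2, magnitude and activity.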
HT1080NT lethal – kills 2HG-producing HT-1080-NT fibrosarcoma cells. HT-1080-NT fibrosarcoma viability, CellTiter-Glo ATP luminescence, 48 h. Potency, µM (titrated, usually from 46.1 µM), for inactives: at the top dose activity, negative = less viability, most hits filed as cytotoxic. actives 1.6% (n = 360,000);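 note: NT is the 2HG producing partner of a matched IDH1 knockdown line; potency is the fitted concentration of half-maximal effect; 0% = DMSO-treated cells and -100% = media-only wells without cells; nearly all actives have a fitted effect of over 55% in size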
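Toxicity toward the 2HG-producing NT line was scored as %Activity, normalised to DMSO and no-cell wells, from CellTiter-Glo luminescence after 48 hours' treatment.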
DT40 TDP1 no CPT – qHTS for Inhibitors of human tyrosyl-DNA phosphodiesterase 1 (TDP1): qHTS in cells in absence of CPT; DT40 Tdp1-/- hTDP1 cells, no CPT, ATP luminescence, 48 h; AID 686978, 2013; actives 15% (n = 420,000); Potency, µM (highest dose often 46.2 µM), for the others: at the highest dose activity change, negative = growth inhibition, most hits filed as inhibitors; note: potency is the fitted concentration of half-maximal effect; nearly all actives have a fitted effect of over 55% in size
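Growth of hTDP1-complemented DT40 Tdp1-knockout cells is measured by ATP luminescence after at least 48 hr compound exposure at 37 °C, with DMSO substituting for the 20 nM CPT used in the parallel screen.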
* = called active by the depositor; i = inactive; u = inconclusive; x = no result shown; [ ] = remark or other dose. Unless noted, calls come from the whole dose curve; as a rule, active = well fitted curve in the direction sought with a large enough effect; inconclusive = small, poorly fitted or top-dose-only effect, or another doubt; inactive = no such curve, though single readings can be large; an effect the other way counts as inactive or inconclusive. Unless noted, % is set by controls: 0 for no effect and ±100 for the full control effect.

SMILES	IL1B secr inh	DT40 TDP1 CPT	ELG1 DNA repair	HT1080 IDH1KD tx	HT1080NT lethal	DT40 TDP1 no CPT
C=CCc1ccccc1OCc1nc2ccccc2n1CC	x	u	x	x	x	23µM*
COC(=O)[C@@H]1CCCN1Cc1ccc2c(c1)CN(Cc1cccn1-c1ncccn1)CCO2	x	u	x	x	x	-26%
CCCN(c1c(C)n(C)n(-c2ccccc2)c1=O)S(=O)(=O)c1ccc(C)cc1	x	-3%	x	x	x	u
CCOc1cc(CNC(=O)c2ccc(Cn3c(=O)c4cccn4c4cccnc43)cc2)ccc1OC	x	-28%	x	x	x	u
COc1c(Cl)cc(Cl)cc1C(=O)Nc1ccc(NC(=O)c2cccs2)cc1	-20	u	u	-1%[9.24 µM]	u	16µM*
Cc1ccc(CN(C)C(=O)C2CCN(C(=O)Nc3ccccc3)CC2)o1	10	4%	12%	6%	2%	-19%
O=C(Nc1ccc(Cl)c(Cl)c1)c1ccncc1	0	-20%	u	-18%	1%	u
COC(=O)N1CCC2(CC1)CN(c1ccc(-c3ccccc3)cc1)C2	x	6%	x	x	x	-23%
CN(C)S(=O)(=O)c1cccc(NC(=O)CCc2nc3cc(S(=O)(=O)N4CCOCC4)ccc3n2C)c1	-11	u	9%	-3%	0%	-5%
CC(C)(C)c1ccc(C(=O)c2c[nH]c(C(=O)NCC3CCCO3)c2)cc1 (stereo unspecified)	19	u	4%	-12%	1%	15µM*
COc1ccccc1Nc1nn2c(=O)c3ccc(C(=O)NCCCOC(C)C)cc3nc2s1	x	5.2µM*	x	x	x	4.1µM*
CC(C)Oc1cc(F)ccc1-c1cc(C(=O)NCc2cccnc2)[nH]n1	-6	7%	x	-1%	3%	u
C[C@@H]1[C@H](O)C[C@@]23COC(=O)C2=CCCC3[C@@]1(C)CCC1COC(=O)C1 (stereo partly specified)	14	12%	25%	2%	u	9%
N[C@@H](C(=O)O)c1ccc(C(=O)O)c(C(=O)O)c1	x	-7%	x	x	x	-14%
COC(=O)CSc1nc(N2CCCCC2)c2c(c1C#N)CCCC2	17	u	-8%	-6%	-10%	23µM*
COc1cccc(C(NC(C)=O)c2nc(-c3cccc(C#N)c3)cs2)c1 (stereo unspecified)	-74*	29µM*	x	6%	0%	u
Cc1oc2cc([N+](=O)[O-])c(O)c([N+](=O)[O-])c2c1C(=O)c1ccc(Cl)cc1	0	23µM*	u	-22%	-18%	u
Cc1nc(N2CCCCC2)sc1C(=O)c1cccc([N+](=O)[O-])c1	-103*	u	2%	0%	-12%	u
O=C(CN1C(=O)C(=O)c2ccccc21)NC1CCCCC1	2	26µM*	1%	0%	5%	23µM*
Cc1ccc2[nH]c3c(N4CCCCCC4)ncnc3c2c1	x	x	10µM*	x	x	x
c1ccc(-c2nc3cnccn3c2Nc2ccc3c(c2)OCCO3)cc1	82	u	18%	-10%	-2%	u
Cc1ccc2[nH]c(-c3ccccc3)cc(=O)c2c1	70	0.82µM*	u	1µM*	0.73µM*	0.65µM*
Cc1cc(C)cc(NC(=O)c2oc3ccccc3c2COc2ccccc2)c1	-4	u	14%	-1%	-1%	21µM*
CCOc1ccc(C(=O)c2cn(CC(=O)Nc3cc(OC)ccc3OC)c3cc(OC)c(OC)cc3c2=O)cc1	x	23µM*	x	x	x	16µM*
CCOC(=O)c1c(S(=O)(=O)NCC(=O)Nc2ccc(C)c(N(C)C)c2)c(C)n(C)c1C	x	6%	x	x	x	-10%
SMILES	IL1B secr inh	DT40 TDP1 CPT	ELG1 DNA repair	HT1080 IDH1KD tx	HT1080NT lethal	DT40 TDP1 no CPT
O=C(CN1CCN(C(=O)c2ccco2)CC1)Nc1cc(C(F)(F)F)ccc1Cl	-9	u	u	1%[9.24 µM]	8%	23µM*
Cc1ccc(-c2noc(-c3nnn(CC(=O)Nc4ccc(C)c(Cl)c4)c3N)n2)cc1	x	-28%	x	x	x	-14%
CC(C)C(=O)C1=Cc2cc([N+](=O)[O-])ccc2OC1N1CCOCC1 (stereo unspecified)	-16	u	-13%	-19%	-22%	26µM*
Cc1cccc(C)c1OCc1nc2c3cnn(-c4ccccc4Br)c3ncn2n1	x	10µM*	x	x	x	u
NC(=O)CC(NC(=O)c1cccc(Br)c1)c1ccc(N2CCCCCC2)c([N+](=O)[O-])c1 (stereo unspecified)	6	5.8µM*	-4%	2%	6%	6.5µM*
COc1ccc(N(C(=O)c2ccc(C(C)(C)C)cc2)S(=O)(=O)c2ccc(Cl)cc2)cc1	x	u	x	x	x	21µM*
O=C(NCc1ccccc1Cl)C1CCCN1C(=O)Nc1ccccc1 (stereo unspecified)	9	-16%	0%	2%	11%	2%
Cc1ccc(S(=O)(=O)N2CCN(C(=O)c3cc(S(=O)(=O)N(C)C)ccc3N3CCCC3)CC2)c(C)c1	-1	u	u	-6%	0%	16µM*
COCc1cc(Sc2ccc(Cl)cc2)nc(C)n1	15	u	-7%	-4%	-12%	-9%
CCc1ccccc1N1CC(c2nc3ccccc3n2CCC2CCCCC2)CC1=O (stereo unspecified)	x	5.8µM*	x	x	x	5.2µM*
Nc1nc(-c2ccccn2)nc(N)c1Cc1c(F)cccc1Cl	18	1.8µM*	u	u	-27%	1.5µM*
COc1ccc(-n2cc(C(=O)OCc3ccc(Cl)cc3)c3ccccc3c2=O)cc1	x	-7%	x	x	x	-1%
